Where “and” joins values, the source holds several entries; their conditions need not be identical. Identical values can stand only once. Records with an inconclusive call do not appear. Calls of active or inactive are those of the source. Unless noted, calls follow the shape of the dose curve; as a rule, active = well fitted curve in the direction sought with a large enough effect; inconclusive = small, poorly fitted or top-dose-only effect, or another doubt; inactive = no such curve, though single readings can be large; an effect the other way counts as inactive or inconclusive.
Experiments:
[1] = target: DNA repair nuclease/redox regulator APEX1 (Homo sapiens) (UniProt P27695); test: qHTS Validation Assay for Inhibitors of the Human Apurinic/apyrimidinic Endonuclease 1 (APE1) (AID 1705;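 also: TAMRA fluorescence gain over two minutes as APE1 cuts a quenched THF abasic duplex; % is scaled to controls: 0 for no effect and ±100 for the full control effect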); details: purified APE1 endonuclease activity, fluorescence, titration; series mostly up to 57.1 µM
Sequence of DNA repair nuclease/redox regulator APEX1 (Homo sapiens) (P27695 whole entry, looked up): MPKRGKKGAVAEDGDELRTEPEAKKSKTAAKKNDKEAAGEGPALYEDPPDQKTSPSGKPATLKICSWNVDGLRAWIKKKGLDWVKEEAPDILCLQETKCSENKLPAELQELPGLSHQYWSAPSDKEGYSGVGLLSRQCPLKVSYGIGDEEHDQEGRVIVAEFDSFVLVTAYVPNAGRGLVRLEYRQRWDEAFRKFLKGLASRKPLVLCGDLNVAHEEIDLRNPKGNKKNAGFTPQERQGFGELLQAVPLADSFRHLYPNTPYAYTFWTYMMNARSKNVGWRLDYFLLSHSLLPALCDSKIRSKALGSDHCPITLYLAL
Procedure, shortened: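 Fluorogenic double-stranded THF abasic-site substrate (5'-TAMRA/3'-BHQ-2), 50 nM final. Enzyme preincubated with compound 15 min at room temperature, then substrate added. Kinetic fluorescence (ex 525/em 598 nm) read three times at 60 s intervals; activity taken as third-minus-first read difference.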

[2] = Counterscreen for APE1 Inhibitors: Fluorescent Dye Displacement Validation Assay (AID 1707); details: fluorescent dye displacement from DNA; series mostly up to 57.1 µM;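 also: plate controls were ThO with dsDNA and no compound for no effect and ThO without dsDNA for full effect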
Procedure, shortened: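 Counterscreen flags promiscuous DNA binders: compounds displacing ThO from duplex DNA (abasic THF site, 50 nM) reduce 540 nm emission (480 nm excitation). ThO 250 nM final; Tris-HCl pH 7.5 with NaCl, MgCl2 and Tween-20.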

[3] = target: Endonuclease 4 (Escherichia coli (strain K12)) (UniProt P0A6C1); test: Counterscreen for APE1 Inhibitors: qHTS Validation Assay for Inhibitors of Endonuclease IV (AID 1708); also: % is scaled to controls: 0 for no effect and ±100 for the full control effect; details: E. coli endonuclease IV, DNA cleavage fluorescence; series mostly up to 57.1 µM
Procedure, shortened: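 The reaction buffer contained 50 mM Tris-HCl pH 7.5, 50 mM NaCl, 2 mM MgCl2, 1 mM DTT and 0.01% Tween-20. Incision of a 50 nM fluorophore/quencher THF substrate by 2 nM enzyme was measured kinetically.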

[4] = qHTS for differential inhibitors of proliferation of Plasmodium falciparum line 7G8 (AID 1815); details: Plasmodium falciparum 7G8 proliferation inhibition; series mostly up to 28.7 µM;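 also: parasite growth measured after three days of incubation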; also: potency is read from the fitted curve at half-maximal effect;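 as to activity change, negative = inhibition: plate controls were vehicle wells for no effect and reference inhibitor wells for full effect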
[5] = qHTS for differential inhibitors of proliferation of Plasmodium falciparum line GB4 (AID 1816); details: Potency: Plasmodium falciparum GB4 proliferation inhibition; series mostly up to 28.7 µM;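 also: parasite growth measured after 72 h incubation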; also: potency is read from the fitted curve at half-maximal effect;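 as to activity change, negative = inhibition: 0% = vehicle DMSO and -100% = reference inhibitor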
[6] = qHTS for differential inhibitors of proliferation of Plasmodium falciparum line 3D7 (AID 1876); also: potency is read from the fitted curve at half-maximal effect; details: P. falciparum 3D7 proliferation inhibition; series mostly up to 28.7 µM
[7] = qHTS for differential inhibitors of proliferation of Plasmodium falciparum line D10 (AID 1877); details: series mostly up to 28.7 µM;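 also: parasites grown with compound for 72 h before DNA staining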; also: potency is read from the fitted curve at half-maximal effect;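 as to activity change, negative = inhibition: plate controls were vehicle wells for no effect and reference inhibitor wells for full effect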
[8] = qHTS for differential inhibitors of proliferation of Plasmodium falciparum line W2 (AID 1883); details: Potency: Plasmodium falciparum W2 proliferation inhibition; series mostly up to 28.7 µM;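 also: parasites grown with compound for 72 h before lysis and staining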; also: potency is read from the fitted curve at half-maximal effect;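 as to activity change, negative = inhibition: 0% = vehicle wells and -100% = control inhibitor wells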
[9] = qHTS Assay for Lipid Storage Modulators (AID 1519; calls by dose curve; as to activity change, negative = inhibition: % is scaled to controls: 0 for no effect and ±100 for the full control effect); details: Drosophila S3 cells, BODIPY lipid droplet/cell ratio, laser cytometry, cells loaded with oleic acid; for activity change, negative = inhibition: at 57.5 µM (top of the series)
Procedure, shortened: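 Cells seeded at 5,000 per well were treated with compounds over a concentration series and loaded with oleic acid (400 uM, as added). Lipid droplet fluorescence (488 nm excitation, 500-530 nm channel) was read by laser-scanning cytometry and normalized to 20 uM Triacsin C.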

[10] = qHTS for differential inhibitors of proliferation of Plasmodium falciparum line Dd2 (AID 1882); details: Potency: Plasmodium falciparum Dd2 proliferation inhibition; series mostly up to 28.7 µM; also: nearly all actives have a fitted effect of over 65% in size; also: potency is read from the fitted curve at half-maximal effect;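 as to activity change, negative = inhibition: compound exposure of 72 h on infected erythrocytes; plate controls were DMSO vehicle for no effect and 0.29 µM artemisinin for full effect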
Procedure, shortened: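 RBC culture, 0.3% parasitemia / 2.5% Hct final; cpd added by pin tool in DMSO; 72 h, 37 C, 5% CO2; lysis buffer + SYBR Green I, o/n RT dark; FI 485/535; norm. to artemisinin 0.29 uM and DMSO.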

[11] = measured here: cell count channel max response
[12] = measured here: lipid channel max response

CCc1cccc(N(C)C(N)=Nc2cccc3ccccc23)c1
active: Potency [4] 3.16 µM | Potency [5] 10 µM | Potency [6] 12.6 µM | Potency [7] 14.1 µM | Potency [8] 0.631 µM
inactive: Potency [1] | outcome [2] | Potency [3]

CN=C(NC#N)NCCSCc1nc[nH]c1C
19.5% and 21.3%: max response [9, 12]
19.1% and 8.99%: max response [9, 11]
inactive: activity change, negative = inhibition [9] 0.49% and 5% | outcome [2] | Potency [5] | Potency [6] | Potency [7] | Potency [10]

NCCCNCCSP(=O)(O)O
15.5%: max response [9, 12]
11.3%: max response [9, 11]
inactive: activity change, negative = inhibition [9] 2.83% | Potency [1] | Potency [4] | Potency [5] | Potency [6] | Potency [7] | Potency [10] | Potency [8]

CCCCCN(CCCCC)C(=O)C(CCC(=O)O)NC(=O)c1ccc(Cl)c(Cl)c1 (centres undefined)
inactive: activity change, negative = inhibition [9] 2.8% | Potency [1] | Potency [4] | Potency [5] | Potency [6] | Potency [7] | Potency [10] | Potency [8]
-4.23%: max response [9, 12]
-5.79%: max response [9, 11]

CC(C)(C)NCC(O)c1cc(O)cc(O)c1 (centres undefined)
inactive: Potency [1] | outcome [2] | Potency [3] | Potency [4] | Potency [5] | Potency [6] | Potency [7] | Potency [10] | Potency [8]

C[n+]1cc2c3c(ccc2c2ccc4cc5c(cc4c21)OCO5)OCO3
inactive: Potency [1]
active: Potency [4] 4.47 µM | Potency [5] 2.82 µM | Potency [6] 2.82 µM | Potency [7] 3.55 µM | Potency [10] 6.31 µM | Potency [8] 2.51 µM

CCOC(=O)C1=C(C)NC(C)=C(C(=O)OC)C1c1cccc(Cl)c1Cl (centres undefined)
inactive: Potency [1] | outcome [2]
active: Potency [4] 12.6 µM | Potency [5] 12.6 µM | Potency [6] 8.91 µM | Potency [7] 15.8 µM | Potency [8] 8.91 µM

O=C(O)CP(=O)(O)O
inactive: Potency [1] | Potency [4] | Potency [7] | Potency [10]

Brc1c(NC2=NCCN2)ccc2nccnc12
inactive: Potency [1] | Potency [7] | Potency [10]

COCCCC/C(=N\OCCN)c1ccc(C(F)(F)F)cc1
active: Potency [4] 10 µM | Potency [5] 5.62 µM | Potency [8] 2.24 µM
inactive: Potency [1] | outcome [2]

NC(=O)c1ncn([C@@H]2O[C@H](CO)[C@@H](O)[C@H]2O)c1O
inactive: Potency [1] | Potency [3] | Potency [4] | Potency [5] | Potency [6] | Potency [7] | Potency [10] | Potency [8]

OCCN1CCN(CC/C=C2/c3ccccc3Sc3ccc(C(F)(F)F)cc32)CC1
inactive: Potency [1]
active: Potency [4] 2.51 µM | Potency [5] 2.24 µM | Potency [6] 2.51 µM | Potency [7] 12.6 µM | Potency [10] 7.94 µM | Potency [8] 1.58 µM

Cc1nnc(SCC2=C(C(=O)O)N3C(=O)[C@@H](NC(=O)Cn4cnnn4)[C@H]3SC2)s1
inactive: Potency [1] | Potency [6] | Potency [7] | Potency [10]

O=C(CCCN1CCC(O)(c2cccc(C(F)(F)F)c2)CC1)c1ccc(F)cc1
active: Potency [4] 3.55 µM | Potency [5] 3.16 µM | Potency [6] 3.55 µM | Potency [7] 12.6 µM | Potency [10] 3.98 µM | Potency [8] 2.24 µM
inactive: Potency [1]

COC(=O)[C@H]1[C@H]2C[C@@H]3c4[nH]c5cc(OC)ccc5c4CCN3C[C@H]2C[C@@H](OC(=O)c2cc(OC)c(OC)c(OC)c2)[C@@H]1OC
active: Potency [4] 0.282 µM | Potency [5] 2 µM | Potency [6] 1.78 µM | Potency [7] 2.82 µM | Potency [10] 2.24 µM | Potency [8] 0.891 µM
inactive: Potency [1]

CN(C)C(=O)Oc1cccc([N+](C)(C)C)c1
inactive: Potency [1] | Potency [3] | Potency [4] | Potency [5] | Potency [6] | Potency [7] | Potency [10] | Potency [8]

CN(C)C(=O)Oc1ccc[n+](C)c1
inactive: Potency [1] | Potency [4] | Potency [5] | Potency [6] | Potency [7] | Potency [10] | Potency [8]

CCCNC(C)C(=O)Nc1ccccc1C (centres undefined)
inactive: Potency [1] | outcome [2] | Potency [4] | Potency [6] | Potency [7] | Potency [10]

COc1ccc([C@@H]2Sc3ccccc3N(CCN(C)C)C(=O)[C@@H]2OC(C)=O)cc1
inactive: Potency [1] | outcome [2] | Potency [7]
active: Potency [8] 7.08 µM

CCCN1C[C@H](CSC)C[C@@H]2c3cccc4[nH]cc(c34)C[C@H]21
active: Potency [4] 11.2 µM | Potency [5] 5.62 µM | Potency [6] 11.2 µM | Potency [7] 11.2 µM | Potency [8] 4.47 µM
inactive: Potency [1]

CNCCC(Oc1ccccc1OC)c1ccccc1 (centres undefined)
inactive: Potency [1] | Potency [3] | Potency [7]
active: Potency [4] 3.55 µM

COC(=O)[C@@H](N)Cc1ccc(O)c(O)c1
inactive: Potency [1] | Potency [3] | Potency [10]
active: Potency [5] 14.1 µM

CN(C(=O)CCCOc1ccc2[nH]c(=O)ccc2c1)C1CCCCC1
inactive: Potency [1] | outcome [2]
active: Potency [4] 7.08 µM | Potency [8] 14.1 µM

C(=C\c1ccccc1)/CN1CCN(C(c2ccccc2)c2ccccc2)CC1
inactive: Potency [1]
active: Potency [4] 3.98 µM | Potency [5] 8.91 µM | Potency [10] 11.2 µM

O=C1CC2(CCCC2)CC(=O)N1CCCCN1CCN(c2ncccn2)CC1
inactive: Potency [1] | Potency [3] | Potency [10]

Nc1ncn([C@@H]2O[C@H](CO)[C@@H](O)[C@H]2O)c(=O)n1
inactive: Potency [1] | Potency [3] | Potency [4] | Potency [5] | Potency [6] | Potency [7] | Potency [10] | Potency [8]

Reference: PubChem BioAssay (NCATS)
